# Test results published in the supplement of paper PMC3334620.
# Whole data set: some 33,000 sequences, median “E-score (-0.5 to 0.5)” near -0.016, cut for the highest 2% near 0.3. The sample holds the highest values, similar sequences and a random draw of the others, so the mix is not that of the screen.
# Target: T1, Yer184c (UniProt P39961)
# T1 sequence: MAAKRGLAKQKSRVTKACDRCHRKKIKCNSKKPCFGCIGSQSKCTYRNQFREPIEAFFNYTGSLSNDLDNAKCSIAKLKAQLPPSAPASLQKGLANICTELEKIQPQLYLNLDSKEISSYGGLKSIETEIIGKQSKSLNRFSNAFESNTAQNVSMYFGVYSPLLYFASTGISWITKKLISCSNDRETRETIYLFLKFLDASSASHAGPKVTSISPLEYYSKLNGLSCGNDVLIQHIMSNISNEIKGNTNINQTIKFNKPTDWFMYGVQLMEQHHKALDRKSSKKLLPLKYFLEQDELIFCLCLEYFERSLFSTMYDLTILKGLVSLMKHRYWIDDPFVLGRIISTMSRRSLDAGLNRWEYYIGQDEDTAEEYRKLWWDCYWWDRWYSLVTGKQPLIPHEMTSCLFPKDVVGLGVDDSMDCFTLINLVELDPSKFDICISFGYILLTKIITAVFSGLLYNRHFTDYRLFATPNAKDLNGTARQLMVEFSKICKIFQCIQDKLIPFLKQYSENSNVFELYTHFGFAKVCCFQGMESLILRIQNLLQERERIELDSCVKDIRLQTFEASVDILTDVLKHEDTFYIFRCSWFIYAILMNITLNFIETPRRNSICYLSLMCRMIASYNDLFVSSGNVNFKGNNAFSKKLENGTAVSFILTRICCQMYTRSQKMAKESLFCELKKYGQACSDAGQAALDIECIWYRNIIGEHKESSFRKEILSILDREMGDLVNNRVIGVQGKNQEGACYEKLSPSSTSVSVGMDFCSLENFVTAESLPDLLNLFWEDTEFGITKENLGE
# Test: PBM E-score (8-mer binding enrichment) (E-score (-0.5 to 0.5)); higher = stronger / more preferred TF binding
# Conditions: protein concentration: 100 nM; construct: GST-full length
# Outline: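 Full-length yeast transcription factors or their DNA-binding domains, GST-tagged and expressed with PURExpress, were applied at about 100-200 nM to universal all-10-mer Agilent arrays. These arrays had been made double-stranded by primer extension on fresh or once-stripped slides. Detection used fluorescent anti-GST, normalisation used masliner, and E-scores for ungapped eight-base words pooled with reverse complements came from the Universal PBM Analysis Suite.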
row,Sequence,PBM E-score
1,ACGGCAGG,-0.117
2,CACTTCTA,-0.133
3,GTTCGGGA,0.226
4,GCAGTACA,-0.0532
5,CGATCGGA,0.142
6,CAGCCCTA,-0.0337
7,GGCCTCCA,-0.0306
8,ATCCCATG,-0.297
9,AATATGCA,-0.0575
10,GGTAGGTA,-0.127
11,CGATGCAA,-0.00579
12,CGGACAAC,0.373
13,CGGAAACC,0.188
14,ACCCGGTA,0.183
15,GGTGTTCA,0.0476
16,CTTTAATA,0.245
17,GAGTTGAC,-0.0176
18,CGGCGAAG,0.205
19,ATTCGGCC,0.292
20,AAAATTTA,0.228
21,AGTAGGTC,-0.225
22,AACTGCTC,-0.0494
23,CGCCGGCC,0.35
24,AGCTCGGC,0.316
25,ACGGCGAT,0.188

row,Sequence,PBM E-score
1,AGTTCTAT,-0.0389
2,AAATTTGT,0.213
3,ACCCCGCG,-0.119
4,AACAATAT,0.352
5,GCCGCCGA,0.264
6,ATCCCATC,-0.19
7,ACGGGCTG,-0.045
8,CTATATAG,-0.109
9,TGGGATAA,-0.0513
10,ATTTAGTC,0.133
11,CCGGAATA,0.339
12,CAGGATAG,0.0949
13,CAATATTA,0.133
14,GACACTCA,-0.0521
15,AACACCGG,0.37
16,CTCCCGGA,0.243
17,AAGGAAAT,0.107
18,CCGGCTGC,0.331
19,ACGAATTC,0.113
20,AGTATATG,0.0296
21,CGGAAATC,0.315
22,GACGGAAC,0.125
23,GATTCGAC,-0.112
24,CCGACTTC,-0.243
25,ACTTTCTA,-0.0235

row,Sequence,PBM E-score
1,ACGGATAT,0.339
2,ACAACCGA,0.261
3,AATTAATT,0.0189
4,CTTTCCGC,0.187
5,CCGGCTTC,0.307
6,GGTATCAA,-0.0802
7,ACCTACAC,-0.309
8,ACCGGAGA,0.33
9,CCGATTCC,0.164
10,GCTTTCGA,-0.0696
11,CTCGGCGA,0.399
12,AGGGATAG,-0.208
13,ATGTGAGG,0.0347
14,GACGGCCC,-0.168
15,ATAAGGTC,-0.0447
16,CGGAGCCG,0.309
17,GTATAAAA,0.325
18,TAACGGAA,0.298
19,CTTCGCGA,0.0769
20,AGCATATG,-0.242
21,GATCTGGA,-0.0474
22,ACCTAATG,-0.284
23,GGCCGGCA,0.415
24,AGAACAAT,0.174
25,ATCCGAGA,0.252
